In PubChem BioAssay AID1159580 (chemical genetic matrix, 2015):
Hit rate of the full screen: of about 5,500 compounds, about 2,000 (36%) were called active. Inconclusive results (about 18%) are left out. Rule as the data show it: active = normalized growth mostly below about 0.91 (no sharp cut-off); inconclusive = no clear call, values can overlap the other calls; inactive = mostly above about 0.92. The list shows a part of the results.

Assay: chemical genetic growth profiling, strain panel (AID 1159580);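 also: tested at 20 µM; growth read once vehicle control cultures reached saturation at 30 °C; 1 = growth at the plate median or of vehicle wells; lower values mean less growth of the strain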
Details: S. cerevisiae deletion strains, growth OD

Measured: normalized growth

CCC1OC(=O)[C@H](C)C(=O)[C@H](C)[C@@H](OC2O[C@H](C)C[C@H](N(C)C)[C@H]2O)[C@](C)(OC)C2(CCCn3cnc(-c4cccnc4)c3)C[C@@H](C)C(=O)[C@H](C)[C@H]3N(C2)C(=O)O[C@]13C (stereo partly drawn)
inactive: locus YAL013W, strain DEP1, hits give low values 1 | locus YAL021C, strain ccr4, hits give low values 0.973 | locus YAL026C, strain drs2, hits give low values 0.976 | locus YAL030W, strain snc1, hits give low values 0.981 | locus YBL061C, strain skt5, hits give low values 0.98 | locus YBR009C, strain hhf1, hits give low values 0.962 | locus YBR021W, strain FUR4, hits give low values 1 | locus YBR023C, strain chs3, hits give low values 0.998 | locus YBR171W, strain sec66, hits give low values 0.984 | locus YBR229C, strain ROT2, hits give low values 1 | locus YBR231C, strain swc5, hits give low values 0.984 | locus YBR279W, strain paf1, hits give low values 0.996 | locus YCL011C, strain gbp2, hits give low values 0.981 | locus YCL016C, strain dcc1, hits give low values 0.975 | locus YCL029C, strain bik1, hits give low values 1 | locus YCL069W, strain vba3, hits give low values 0.979 | locus YCR088W, strain abp1, hits give low values 0.979 | locus YDL005C, strain med2, hits give low values 0.989 | locus YDL035C, strain GPR1, hits give low values 1.01 | locus YDL040C, strain nat1, hits give low values 0.982 | locus YDL074C, strain BRE1, hits give low values 1.02 | locus YDL101C, strain DUN1, hits give low values 1.01 | locus YDL134C, strain PPH21, hits give low values 1.01 | locus YDL185W, strain tfp1, hits give low values 1.01 | locus YDL192W, strain arf1, hits give low values 1.01 | locus YDR001C, strain nth1, hits give low values 0.983 | locus YDR069C, strain doa4, hits give low values 0.996 | locus YDR101C, strain arx1, hits give low values 0.985 | locus YDR137W, strain rgp1, hits give low values 0.937 | locus YDR150W, strain NUM1, hits give low values 1.01 | locus YDR159W, strain sac3, hits give low values 0.96 | locus YDR162C, strain NBP2, hits give low values 1.02 | locus YDR195W, strain ref2 0.968 | locus YDR297W, strain sur2, hits give low values 0.982 | locus YDR318W, strain mcm21, hits give low values 1 | locus YDR334W, strain swr1, hits give low values 0.977 | locus YDR335W, strain msn5, hits give low values 0.976 | locus YDR388W, hits give low values 1.01 | locus YDR392W, strain spt3, hits give low values 0.936 | locus YDR502C, strain sam2, hits give low values 0.991 | locus YEL003W, strain gim4, hits give low values 0.958 | locus YEL037C, strain rad23, hits give low values 0.975 | locus YEL061C, strain CIN8 (second series), hits give low values 0.983 | locus YEL061C, strain CIN8, hits give low values 1 | locus YER015W, strain faa2, hits give low values 0.987 | locus YER016W, strain bim1, hits give low values 0.992 | locus YER110C, hits give low values 0.993 | locus YER111C, strain swi4, hits give low values 0.964 | locus YER155C, strain BEM2 (second series), hits give low values 1.02 | locus YER155C, strain BEM2, hits give low values 1.01 | locus YER167W, strain BCK2, hits give low values 1.01 | locus YFR010W, strain ubp6, hits give low values 0.995 | locus YGL078C, strain dbp3, hits give low values 1.01 | locus YGL086W, strain mad1, hits give low values 0.995 | locus YGL167C, strain pmr1, hits give low values 0.986 | locus YGL173C, strain kem1, hits give low values 0.975 | locus YGL227W, strain vid30, hits give low values 0.978 | locus YGL240W, strain doc1, hits give low values 0.994 | locus YGL248W, strain PDE1, hits give low values 1 | locus YGL253W, strain hxk2, hits give low values 0.965 | locus YGR078C, strain PAC10, hits give low values 1.03 | locus YGR135W, strain pre9, hits give low values 0.993 | locus YGR229C, strain SMI1, hits give low values 1.01 | locus YGR252W, strain gcn5, hits give low values 0.965 | locus YHR013C, strain ard1, hits give low values 0.96 | locus YHR027C, strain rpn1, hits give low values 0.99 | locus YHR030C, strain SLT2, hits give low values 0.999 | locus YHR079C, strain IRE1 (second series), hits give low values 0.991 | locus YHR094C, strain hxt1, hits give low values 1 | locus YHR129C, strain ARP1, hits give low values 1 | locus YHR142W, strain chs7, hits give low values 0.973 | locus YHR200W, strain rpn10, hits give low values 1 | locus YIL066C, strain RNR3, hits give low values 1.01 | locus YIL073C, strain SPO22, hits give low values 0.991 | locus YIL125W, strain kgd1, hits give low values 1 | locus YIR030C, strain dcg1, hits give low values 0.999 | locus YJL092W, strain hpr5, hits give low values 0.979 | locus YJL095W, strain BCK1 (second series), hits give low values 0.995 | locus YJL095W, strain BCK1, hits give low values 1 | locus YJL115W, strain asf1, hits give low values 0.973 | locus YJL129C, strain trk1, hits give low values 1.01 | locus YJL134W, strain LCB3, hits give low values 1.01 | locus YJL154C, strain vps35, hits give low values 0.977 | locus YJL164C, strain tpk1, hits give low values 0.977 | locus YJL166W, strain qcr8, hits give low values 0.998 | locus YJL168C, strain set2, hits give low values 0.999 | locus YJL187C, strain SWE1 (second series), hits give low values 0.999 | locus YJL187C, strain SWE1, hits give low values 0.984
